Here are results for 36 compounds from PubChem BioAssay (Tox21).

Records with an inconclusive call do not appear. Where a call stands in place of a potency, no number is given. A number with no mark means an inactive call. Activity calls are given as the source filed them. Calls follow the shape of the full dose curve.
Potency is read from the fitted curve at half-maximal effect.

Chain of Progesterone receptor (Homo sapiens) (P06401 whole entry, looked up): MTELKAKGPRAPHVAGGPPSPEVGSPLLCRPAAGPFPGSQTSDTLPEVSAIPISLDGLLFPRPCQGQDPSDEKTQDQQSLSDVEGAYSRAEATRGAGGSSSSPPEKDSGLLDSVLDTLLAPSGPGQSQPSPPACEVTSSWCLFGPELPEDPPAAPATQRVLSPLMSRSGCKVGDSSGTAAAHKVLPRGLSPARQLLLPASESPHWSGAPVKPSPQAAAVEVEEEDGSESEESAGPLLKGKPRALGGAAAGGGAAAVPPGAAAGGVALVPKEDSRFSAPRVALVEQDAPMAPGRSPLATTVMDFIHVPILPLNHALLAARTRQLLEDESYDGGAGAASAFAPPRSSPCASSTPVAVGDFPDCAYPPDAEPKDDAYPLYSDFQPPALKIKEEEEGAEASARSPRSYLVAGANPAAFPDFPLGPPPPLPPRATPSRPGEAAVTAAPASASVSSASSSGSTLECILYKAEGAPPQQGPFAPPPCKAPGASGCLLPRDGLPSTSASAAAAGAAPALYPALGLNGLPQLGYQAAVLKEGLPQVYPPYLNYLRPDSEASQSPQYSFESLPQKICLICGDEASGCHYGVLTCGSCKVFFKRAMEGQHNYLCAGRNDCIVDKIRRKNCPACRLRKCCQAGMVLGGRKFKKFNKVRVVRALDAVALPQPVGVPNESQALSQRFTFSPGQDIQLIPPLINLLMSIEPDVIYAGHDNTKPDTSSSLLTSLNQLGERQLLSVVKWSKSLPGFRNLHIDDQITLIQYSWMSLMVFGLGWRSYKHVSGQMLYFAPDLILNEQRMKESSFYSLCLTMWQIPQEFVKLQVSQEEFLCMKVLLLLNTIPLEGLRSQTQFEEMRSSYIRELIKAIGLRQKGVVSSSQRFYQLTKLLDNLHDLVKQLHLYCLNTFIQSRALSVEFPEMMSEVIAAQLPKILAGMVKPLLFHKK

The assay has as its target Progesterone receptor (Homo sapiens) (UniProt P06401). Description: qHTS assay to identify small molecule agonists of the progesterone receptor (PR) signaling pathway (AID 1346784). Also: nearly all actives have a fitted effect of over 30% in size. The note with it: PR-UAS-bla HEK293T, beta-lactamase FRET ratio, 16 h; series mostly up to 92.4 µM; activation: at the top concentration. The method in brief:
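Agonist mode, quantitative HTS format in a HEK 293T line expressing a UAS-controlled beta-lactamase reporter; 16 hr compound exposure at 37C in 2% charcoal-stripped FBS, then LiveBLAzer B/G FRET fluorescence.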
Background: In qHTS, concentration-response curves come from the screen itself.
`c1ccc2c(c1)Oc1ccccc1S2`: the Potency result was “inactive”. Still for that read-out and setting: the figure for `C#C[C@]1(O)CC[C@H]2[C@@H]3CCc4cc(OC)ccc4[C@H]3CC[C@@]21C` is 7.7 µM (active); for `Cc1cc2nc3c(=O)[nH]c(=O)nc-3n(C[C@H](O)[C@H](O)[C@H](O)CO)c2cc1C` it is “inactive”; for `COC(=O)c1ccccc1` it is “inactive”. For the compound `CC(C)OC=O`, the Potency result was “inactive”.

With `Cc1ccc(C(=O)c2cc(O)c(O)c([N+](=O)[O-])c2)cc1`, the “activation” value is 3.79% [at 42.5 µM]. Take `O=C1c2cccc(O)c2C(=O)c2c(O)cccc21`: the Potency entry was “inactive”. The same measure, in the same setting: the entry for `C[Si](C)(C)O[Si](C)(C)C` is “inactive”; for `O=C=Nc1ccc(Cc2ccc(N=C=O)cc2)cc1` it is “inactive”; for `CN(C)C(=N)N=C(N)N` it is “inactive”. Take `CCCCCCCCCC(=O)OC`: the Potency entry was “inactive”. Same read-out and setting: for `c1ccncc1` the value was “inactive”; for `Cc1c(OCC(F)(F)F)ccnc1CS(=O)c1nc2ccccc2[nH]1` (stereo unspecified), “inactive”; for `O=C(/C=C/C=C/c1ccc2c(c1)OCO2)N1CCCCC1`, “inactive”.

On to `COC(=O)Nc1nc2ccc(S(=O)c3ccccc3)cc2[nH]1` (stereo unspecified), for which the Potency result is “inactive”. `S=C(NC1CCCCC1)NC1CCCCC1`: the Potency entry is “inactive”.

As to `O=C(COc1ccc(Cl)cc1)N1CCN(Cc2ccc3c(c2)OCO3)CC1`, the Potency entry is “inactive”. For the compound `c1ccc(Nc2ccccc2)cc1`, the Potency entry was “inactive”. With `CCC(C)(O)CCCC(C)C` (stereo unspecified), the Potency result was “inactive”. Consider `Cn1cnc([N+](=O)[O-])c1Sc1ncnc2nc[nH]c12`, for which the “activation” value was -4.53% [at 42.5 µM].

For `CCOC(=O)C(C#N)=C(c1ccccc1)c1ccccc1`, the Potency result was “inactive”.

As to `O=C(c1ccccc1)c1ccc(O)cc1O`, the Potency result is “inactive”.

`CC(C)=CCC/C(C)=C\CO`: the Potency entry is “inactive”. Turning to `C/C=C/C(=O)O`, the Potency result was “inactive”. Still for that read-out and setting: the entry for `CC(=O)CC/C=C(\C)CCC=C(C)C` is “inactive”. Same read-out and setting: for `Nc1ccc(Cl)cc1Cl` the value was “inactive”. For the compound `Brc1cc(Oc2cc(Br)c(Br)c(Br)c2Br)c(Br)c(Br)c1Br`, the Potency result is “inactive”. With `OC1CCCCCCCCCCC1`, the Potency result is “inactive”. As for `CCCCOCCOCCO`, the Potency entry is “inactive”.

On to `COc1ccccc1/C=C/C=O`, for which the Potency entry is “inactive”. On the same count and under the same terms, the figure for `C[C@]12CC[C@H]3[C@@H](CCC4=CC(=O)CC[C@@]43C)[C@@H]1CC[C@@H]2C(=O)CO` is 0.237 µM (active); for `CCCCOCCOCCOCCO` it is “inactive”.

With `CC1=CC2C3CC(C=C3C)C2C1` (stereo unspecified), the Potency entry was “inactive”. On the same count and under the same terms, for `CC(C)(C)NC(=O)[C@H]1CC[C@H]2[C@@H]3CC[C@H]4NC(=O)C=C[C@]4(C)[C@H]3CC[C@]12C` the value was “inactive”; for `CC(C)Oc1ccc2c(=O)c(-c3ccccc3)coc2c1`, “inactive”. For the compound `O=C1OC2(c3cc(Br)c(O)c(Br)c3Oc3c2cc(Br)c(O)c3Br)c2c(Cl)c(Cl)c(Cl)c(Cl)c21`, the “activation” value is -6.78% [at 42.5 µM].
